Counter-ions that a name gives are not always drawn.
tested on: Saccharomyces cerevisiae BY4741 SeMeCo community; test: z-score of subpopulation abundance vs DMSO median, subpopulation auxotrophic for M; higher = larger share of this subpopulation than in DMSO controls; settings: 10 µM; 24 h; SM minimal medium; subpopulation (auxotrophy): M
Method: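 Fluorescent four-plasmid SeMeCo (self-establishing metabolically cooperating S. cerevisiae BY4741 community; plasmids pH-mRuby2, pL-mWasabi, pU-eCFP, pM-TagRFP657) was grown 24 h in minimal SM medium with each Selleck FDA-approved drug at 10 µM in 384-well plates. Cells were fixed and imaged by high-content confocal microscopy. For each auxotrophic subpopulation (and the prototroph), a z-score gives the deviation from the DMSO vehicle-control population median.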

SMILES	z-score of subpopulation abundance
COC(=O)C1=C(C)NC(C)=C(C(=O)OCCN2CCN(C(c3ccccc3)c3ccccc3)CC2)C1c1cccc([N+](=O)[O-])c1 (stereo not given) [Manidipine]	1.78
O=c1[nH]cnc2c1ncn2[C@@H]1O[C@H](CO)[C@@H](O)[C@H]1O [Isoprinosine]	-0.21
CNCC[C@H](Oc1cccc2ccccc12)c1cccs1 [Duloxetine HCl]	0.4
Clc1ccc(CCC(Cn2ccnc2)Sc2c(Cl)cccc2Cl)cc1 (stereo not given) [Butoconazole nitrate]	-9.08
CO/N=C(\C(=O)N[C@@H]1C(=O)N2C(C(=O)O)=CCS[C@H]12)c1csc(N)n1 [Ceftizoxime sodium]	1.04
CCCCOC(=O)c1ccc(O)cc1 [Butylparaben]	-0.57
CO[C@H]1O[C@@H]2O[C@@]3(C)CC[C@H]4[C@H](C)CC[C@@H]([C@H]1C)[C@@]24OO3 [Artemether]	-4.52
Nc1nnc(-c2cccc(Cl)c2Cl)c(N)n1 [Lamotrigine]	0.91
CN(C)CCCN1c2ccccc2CCc2ccc(Cl)cc21 [Clomipramine HCl]	0.54
CO[C@@]1(NC(=O)Cc2cccs2)C(=O)N2C(C(=O)O)=C(COC(N)=O)CS[C@@H]21 [Cefoxitin sodium]	-0.16
CC(C)(O/N=C(\C(=O)N[C@@H]1C(=O)N2C(C(=O)[O-])=C(C[n+]3ccccc3)CS[C@H]12)c1csc(N)n1)C(=O)O [Ceftazidime]	-0.44
CCC(=O)NS(=O)(=O)c1ccc(-c2c(-c3ccccc3)noc2C)cc1 [Parecoxib]	0.6
C[C@]12CC[C@@H]3c4ccc(O)cc4CC[C@H]3[C@@H]1CC[C@@H]2O [Estradiol]	0.4
CC(C)N1CCN(c2ccc(OCC3COC(Cn4cncn4)(c4ccc(Cl)cc4Cl)O3)cc2)CC1 (stereo not given) [Terconazole]	-1.43
O=C(O)c1cc(=O)c2c(OCC(O)COc3cccc4oc(C(=O)O)cc(=O)c34)cccc2o1 [Disodium Cromoglycate]	-0.6
CN[C@H](CC(C)C)C(=O)N[C@H]1C(=O)N[C@@H](CC(N)=O)C(=O)N[C@H]2C(=O)N[C@H]3C(=O)N[C@H](C(=O)N[C@H](C(=O)O)c4cc(O)cc(O)c4-c4cc3ccc4O)[C@H](O)c3ccc(c(Cl)c3)Oc3cc2cc(c3O[C@@H]2O[C@H](CO)[C@@H](O)[C@H](O)[C@H]2O[C@H]2C[C@](C)(N)[C@H](O)[C@H](C)O2)Oc2ccc(cc2Cl)[C@H]1O [Vancomycin]	-0.82
O=C1OC(CN2CCOCC2)CN1/N=C/c1ccc([N+](=O)[O-])o1 (stereo not given) [Furaltadone HCl]	0.83
Cc1ncc([N+](=O)[O-])n1CCO [Metronidazole]	0.32
CCCCCOc1ccccc1/C(=C\SC)n1ccnc1 [Neticonazole Hydrochloride]	-1.87
CC/C(=C(\c1ccccc1)c1ccc(OCCN(C)C)cc1)c1ccccc1 [Tamoxifen]	0.18

SMILES	z-score of subpopulation abundance
c1cnc2cc3c(cc2n1)[C@@H]1CNC[C@H]3C1 [Varenicline Tartrate]	-0.55
Nc1nc(N)nc(-c2cc(Cl)ccc2Cl)n1 [Irsogladine]	-0.36
CCN(CC)CC#CCOC(=O)C(O)(c1ccccc1)C1CCCCC1 (stereo not given) [Oxybutynin chloride]	-0.21
Cc1onc(-c2c(Cl)cccc2Cl)c1C(=O)N[C@@H]1C(=O)N2[C@@H]1SC(C)(C)[C@@H]2C(=O)O [Dicloxacillin Sodium]	-0.23
O=C(O)C1=C(CSc2nnnn2CS(=O)(=O)O)CS[C@@H]2[C@H](NC(=O)[C@H](O)c3ccccc3)C(=O)N12 [Cefonicid sodium]	-0.38
Nc1ccc(S(=O)(=O)Nc2nccs2)cc1 [Sulfathiazole]	-0.25
CN(C)CCCC1(c2ccc(F)cc2)OCc2cc(C#N)ccc21 (stereo not given) [Citalopram HBr]	-0.6
Cn1c(=O)c2[nH]cnc2n(C)c1=O [Aminophylline]	0.43
CO/N=C1\C[C@]2(C[C@@H]3C[C@@H](C/C=C(\C)C[C@@H](C)/C=C/C=C4\CO[C@@H]5[C@H](O)C(C)=C[C@@H](C(=O)O3)[C@]45O)O2)O[C@H](/C(C)=C/C(C)C)[C@H]1C [Moxidectin]	-0.74
NC(=N\CCCCCC/N=C(N)/N=C(\N)Nc1ccc(Cl)cc1)/N=C(\N)Nc1ccc(Cl)cc1 [Chlorhexidine diacetate]	-2.47
COc1ccc(C(C)=O)c(O)c1 [Paeonol]	-0.69
CCCCCCCCCC(=O)NC1C(Oc2c3cc4cc2Oc2ccc(cc2Cl)C(OC2OC(CO)C(O)C(O)C2NC(C)=O)C2NC(=O)C(NC(=O)C4NC(=O)C4NC(=O)C(Cc5ccc(c(Cl)c5)O3)NC(=O)C(N)c3ccc(O)c(c3)Oc3cc(O)cc4c3)c3ccc(O)c(c3)-c3c(OC4OC(CO)C(O)C(O)C4O)cc(O)cc3C(C(=O)O)NC2=O)OC(CO)C(O)C1O (stereo not given) [Teicoplanin]	0.97
Cc1ncc([N+](=O)[O-])n1CCOC(=O)c1ccccc1 [Metronidazole Benzoate]	-0.51
CCCN[C@H]1CCc2nc(N)sc2C1 [Pramipexole]	-0.13
CN1[C@@H]2CC[C@H]1C[C@@H](OC(=O)c1c[nH]c3ccccc13)C2 [Tropisetron HCl]	1.04
COc1cnc(NS(=O)(=O)c2ccc(N)cc2)nc1 [Sulfameter]	0.05
CC(C)c1nc(N(C)S(C)(=O)=O)nc(-c2ccc(F)cc2)c1/C=C/[C@@H](O)C[C@@H](O)CC(=O)O [Rosuvastatin]	-1.77
O=C1NC(=O)C(c2ccccc2)(c2ccccc2)N1 [Phenytoin]	0.07
COc1cc2c(cc1OC)-c1cc3ccc(OC)c(OC)c3c[n+]1CC2 [Palmatine]	-0.17
C[C@@H](c1nc(-c2ccc(C#N)cc2)cs1)[C@](O)(Cn1cncn1)c1cc(F)ccc1F [Isavuconazole]	-1.83
